Measurements reported in PubChem BioAssay AID493191 (Broad Institute, 2011).
Among all 1,300 compounds or so, about 330 (25%) were called active. No rule for the calls is given here. The list is a sample of the results. Entries with a potency or affinity are not part of this list.

Test: MALME3 melanoma cell viability loss, dose response, orthogonal assay for MITF inhibitor project, CellTiter-Glo, cherry-picked (AID 493191)
Conditions: CellTiter-Glo luminescence, 24 h; series mostly up to 35 µM

SMILES	outcome
N#CCSc1nc2ccccc2c2nc3ccccc3n12	inactive
CC1(C)CC(=O)c2cnc(N3CCc4ccccc43)nc2C1	inactive
Cc1cc(C(=O)CSc2nnc3ccccn23)c(C)n1-c1ccccc1	inactive
COc1ccccc1N(C(=O)CCl)c1cn(C(C)=O)c2ccccc12	inactive
Cc1ccc2c(C(=O)CCl)c(C)[nH]c2c1	inactive
Cn1cc(C(=O)CCl)c2ccccc21	inactive
O=C(Nc1ccc(OC(F)(F)F)cc1)c1[nH]ncc1[N+](=O)[O-]	inactive
COC(=O)c1c(C)[nH]c(/C=N/Nc2ccccc2)c1C	inactive
COCc1nc(-c2ccc(-c3ccccc3)nc2OC)no1	inactive
C/C(=N\Nc1nccnc1Cl)c1ccc(O)c(C)c1	inactive
Nc1ccc2c(c1)OC1(CCCC1)O2	inactive
COc1cc(OC)cc(-c2oc(=O)c3cc(OC)c(OC)cc3c2C(F)(F)F)c1	inactive
CN1CCN(c2ccc(NC(=S)NC(=O)c3cccc4ccccc34)cc2)CC1	inactive
COc1c(C)cccc1C(=O)Nc1ccc(N2CCN(S(C)(=O)=O)CC2)cc1	inactive
CC1CCN(c2ccc(NC(=O)c3cccnc3)cc2)CC1	inactive
CC(C)(C)c1ccc(C(=O)Nc2ccc(CC(=O)O)cc2)o1	inactive
CCCCOC(=O)Nc1ccc2c(C)cc(=O)oc2c1	inactive
CC(C)N=C(NS(=O)(=O)c1ccccc1)C(Cl)(Cl)Cl	inactive
CC(=O)Oc1ccc(C)cc1-n1nc2ccccc2n1	inactive
NC(=O)c1ccccc1NC(=O)/C=C/c1cccc(Cl)c1	inactive

SMILES	outcome
Nc1ccc(-c2ncc(-c3ccccc3)o2)cc1	inactive
N#C/C(=C\c1c[nH]c2ccccc12)C(=O)NC1CC1	inactive
Cc1ccc(NC(=O)c2cc3cccc([N+](=O)[O-])c3[nH]2)cc1	inactive
ClC1(Cl)CC1CSc1nnc(-c2ccncc2)o1 (centres undefined)	inactive
COc1cc(SC)ccc1C(=O)Nc1ccc(Br)cn1	inactive
COc1ccc(-n2ncc3c(N4CCCCC4)ncnc32)cc1	inactive
Cc1ccc(C(=O)c2coc3ccc(O)c(Cl)c23)cc1	inactive
COc1cccc(-c2ccc3c(N)c(C(=O)NC4CC4)sc3n2)c1	inactive
O=S(=O)(CC(CN1CCCCC1)N1CCCCC1)c1ccc2ccccc2c1 (centres undefined)	inactive
Cc1ccc(S(=O)(=O)CC(CN2CCCCC2)N2CCCCC2)cc1 (centres undefined)	inactive
C=CCC(Nc1ccccc1)C12C=CC(O1)C(C(=O)OC)=C2C(=O)OC (centres undefined)	inactive
Cc1ccc(C)c(-n2c3nc(=O)[nH]c(=O)c-3cc3cc([N+](=O)[O-])ccc32)c1	inactive
COc1ccc(C2C(C#N)=C(N)Oc3c2oc(CO)cc3=O)cc1 (centres undefined)	inactive
Cc1ccc(NC(=O)Cc2noc3ccccc23)cc1	inactive
COc1ccccc1C(=O)Nc1nc(-c2ccc(S(=O)(=O)N3CCOCC3)cc2)cs1	inactive
Cc1cnc(NC(=O)c2nn(C)cc2[N+](=O)[O-])s1	inactive
O=C(O)c1cccc(N/N=C/c2cccs2)c1	inactive
Cc1cc(C(=O)Nc2ccc([N+](=O)[O-])cn2)cs1	inactive
O=C(N/N=C/c1cc([N+](=O)[O-])ccc1N1CCNCC1)c1ccc([N+](=O)[O-])cc1	inactive
O=C(O)c1cccc(N/N=C/c2ccc(OC(F)(F)F)cc2)c1	inactive

SMILES	outcome
c1cnc(SCCOc2ccc3c(c2)CCC3)nc1	inactive
Cn1nnnc1Sc1ncnc2scc(-c3cccc(F)c3)c12	inactive
CC1CCCCC1NC(=O)/C(C#N)=C/c1ccccc1F (centres undefined)	inactive
COc1cccc(NC(=O)c2cnn(-c3ccccc3)c2C)c1	inactive
CCOc1ccc(NC(=O)c2ccc3snnc3c2)cc1	inactive
CCOc1ccc(-c2noc(CCC(=O)O)n2)cc1	inactive
Cc1nc(NC(=O)/C=C/c2ccccc2)n[nH]1	inactive
O=C(Nc1ccc(Cl)cc1)OCc1ccccn1	inactive
O=C(Nc1ccc(N2CCOCC2)cc1)c1cnsn1	inactive
O=C(Nc1ccc2ncccc2c1)c1ccccc1Br	inactive
O=C(CCCCl)NC(=S)Nc1ccc(N2CCOCC2)cc1	inactive
COc1ccc(C(=O)Nc2ccc3ccccc3c2)cc1OC	inactive
O=C(Nc1ccc2c(c1)OCCO2)c1coc2ccccc2c1=O	inactive
Brc1cccc(/C=N/Nc2nn[nH]n2)c1	inactive
CCN(CC)CC(=O)Nc1scc2c1c(=O)oc1ccccc12	inactive
Cc1ccc(Nc2nnc(-c3ccccc3N)o2)cc1C	inactive
C=CCOc1ccc(/C=C/C(C)=N\O)cc1	inactive
O=C(c1cc2ccccc2oc1=O)N(Cc1ccccc1)C1CCS(=O)(=O)C1 (centres undefined)	inactive
COc1ccc(C(=O)NCC(=O)c2ccccc2)cc1	inactive
